Shn3 inh set2: reduction of Shn3 3'UTR firefly luciferase signal, primary screen, Schnurri-3 inhibitor project, cell-based, Clone20 osteoblasts, set 2. inhibition, % at 12.5 µM. AID 588674, 2011. Clone20 osteoblast Shn3 3'UTR firefly luciferase, 24 h. 360,000 compounds, 0.52% hits;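 active means mean inhibition of at least 75% with every replicate also reaching 75%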;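 further: 0% = median of neutral control wells and 100% = pilot-screen positive control compound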
EBV LMP1 NFkB: EBV LMP1-driven NF-kappaB luciferase reporter inhibitors, primary screen, cell-based, luminescence, single point; LMP1-induced NF-kappaB luciferase reporter cells; inhibition, % at 12.5 µM; 350,000 compounds, 0.69% hits; AID 504558, 2011; in the data active means inhibition above about 41%;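 further: 0% = neutral control wells and 100% = reference inhibitor control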
SRC3 inh: SRC3 coactivator transcriptional activity inhibitors, primary screen, cell-based, luminescence | inhibition, % at 3.6 µM | 360,000 compounds, 0.17% hits | Nuclear receptor coactivator 3 (Homo sapiens), Q9Y6Q9 | HEK293 GAL4-SRC3 luciferase reporter;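 active means inhibition above a per-campaign cutoff, the mean of all compounds plus 3 SD, cut at about 60% in these data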;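 further: 0% = DMSO-treated cells and 100% = gossypol-treated cells at 36 µM; higher means less SRC3-driven luciferase light from the GAL4 reporter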
LRH-1 inv ag: LRH-1 (NR5A2) inverse agonists, primary screen, cell-based, luminescence, HEK293T, StAR-luciferase reporter | Nuclear receptor subfamily 5 group A member 2 (Homo sapiens), O00482 | LRH-1 transfected, 24 h | inhibition, % at 3.6 µM | 360,000 compounds, 0.13% hits;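 active means inhibition above the mean inhibition of all tested compounds plus 3 SD, cut at about 73% in these data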;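 further: 0% = DMSO wells and 100% = reporter-only cells lacking LRH-1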
SRC1 inh: SRC1 coactivator transcriptional activity inhibitors, primary screen, cell-based, luminescence; Nuclear receptor coactivator 1 (Homo sapiens), Q15788; HEK293 GAL4-SRC1 luciferase reporter; inhibition, % at 3.6 µM; 360,000 compounds, 0.12% hits;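 active means inhibition above the campaign mean plus 3 SD, with each screening campaign given its own cutoff, cut at about 60% in these data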;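 further: 0% = DMSO treated cells and 100% = gossypol at 36 µM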
NCOA2 inhibitor: inhibition of GAL4-SRC2 driven luciferase reporter, primary screen, SRC2 inhibitor project, cell-based, luminescence; Nuclear receptor coactivator 2 (Homo sapiens), Q15596; HEK293 GAL4-SRC2 luciferase reporter; inhibition, % at 9 µM; 370,000 compounds, 0.17% hits;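 active means inhibition above the mean inhibition of all tested compounds plus 3 SD, set per campaign, cut at about 52% in these data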;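 further: 0% = DMSO treated cells and 100% = cells given Gossypol at 36 µM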
Active calls of the source: *; ? = inconclusive; / = no result shown. In the library only some 1.2% were active in any assay of this set; here they are far more common.

SMILES	Shn3 inh set2	EBV LMP1 NFkB	SRC3 inh	LRH-1 inv ag	SRC1 inh	NCOA2 inhibitor
O=C(CCl)NC(Cc1ccccc1)c1ccccc1 (stereo unspecified)	-15	0	55	37	41	57*
CC(OC(=O)c1ccc(S(C)(=O)=O)c([N+](=O)[O-])c1)C(=O)NC1C2CC3CC(C2)CC1C3 (stereo unspecified)	98*	/	-25	-5	-38	-48
O=C(/C=C/c1ccncc1)c1ccc2c(c1)OCCO2	5	9	12	19	-2	19
Cc1ccccc1NC1=C/C(=N\S(=O)(=O)c2ccc(C(=O)O)cc2)c2ccccc2C1=O	-10	-13	1	17	4	-22
CC(=O)OC[C@]1(OC(C)=O)C[C@@]23CC[C@H]4[C@@](C)(CCC[C@@]4(C)C(=O)O)[C@@H]2CC[C@@H]1C3	13	0	4	-6	-5	2
Cc1ccc(/C=C/C(=O)C2C(=O)c3ccccc3C2=O)cc1	1	47*	-55	-39	-49	-20
Cc1ccc(OCc2nnc(SCC(=O)c3ccc4ccccc4c3)n2-c2ccc(Cl)cc2)cc1	/	/	/	/	/	1
Cc1ccc2cccc(NS(=O)(=O)c3ccccc3)c2n1	/	/	/	/	/	75*
COC(=O)N/N=C/c1cc(N=Nc2ccccc2)ccc1O	8	-5	-4	-40	-20	17
Cn1nnnc1Sc1ncnc2scc(-c3cccc(Br)c3)c12	3	78*	40	5	43	43
CCCCCCCCn1ccc(=N)cc1	/	15	25	11	9	19
COc1ccc(N2C3=[N+](CC2(C)O)c2ccccc2CC3)cc1 (stereo unspecified)	0	69*	-1	4	-5	-24
COc1ccc(OC)c(N/C=C/C(=O)c2ccccc2)c1	34	72*	33	15	21	23
O=[N+]([O-])c1ccc(NN=Cc2ccc(O)cc2O)nc1	78	3	-7	-4	-45	-15
OCC1OC(n2cnc3c(NCc4ccccc4O)ncnc32)C(O)C1O (stereo unspecified)	77	38	62*	90*	35	-60
Cc1ccc(CNC(=O)OC(C)(C)C)c(/C=C/S(=O)(=O)NCCc2ccccc2)c1	/	/	/	/	/	27
Nc1ccc(CCNc2ncnc3c2ncn3[C@@H]2O[C@H](CO)[C@@H](O)[C@H]2O)cc1	5	84*	-21	10	-39	-52
COCCN(CC(=O)NC1CCCCC1)C(=O)/C=C/C(=O)c1ccc(OC)cc1O	98*	17	0	5	-61	-29
CC(=O)c1c(C)[nH]c(C(=O)Nc2ccc(C)cn2)c1C	39	58*	-12	-64	-31	31
O=C(CSc1nnc(-c2ccc(Cl)cc2Cl)n1C1CCCCC1)N1CCCC1	92*	1	5	3	1	-3
Cc1cc(=O)oc2cc(Oc3ncccc3[N+](=O)[O-])ccc12	-6	0	5	-7	0	-25
Cc1ccsc1/C=C1\SC(N)=NC1=O	-25	50*	-38	-40	-24	-36
COc1cccc(/C=N/Nc2nc3ccccc3[nH]2)c1O	?	83*	-11	-38	-29	12
Cc1cc(C)c2sc(NC(=O)C3CC3)nc2c1	-35	48*	-17	-39	-26	-29
O=C(c1ccccc1)N1CC[C@H]2[C@H](CCCN2Cc2ccccc2)C1	/	/	/	/	/	11
O=C(NCc1ccccc1)[C@H]1CCCN1C(=O)[C@H]1CCCN1C(=O)c1ccc(F)cc1F	/	/	/	/	/	-9
Oc1ccc(Cl)c(CN2CCN(c3ncc(Cc4ccccc4)cn3)CC2)c1	/	/	/	-11	/	13
Cc1cccc(Cn2cc(SCC(=O)Nc3nccs3)c3ccccc32)c1	-43	82*	-37	-20	-16	-2
CC[N+](C)(C)CC/C=C1/c2ccccc2Sc2ccc(Cl)cc21	-8	/	5	0	4	-4
